Values joined by “and” are separate entries in the source; they are usually repeats but may differ in a detail not shown here. Identical values can stand only once. Records with an inconclusive call do not appear. Active and inactive are the calls of the source. Unless noted, calls come from the whole dose curve; as a rule, active = well fitted curve in the direction sought with a large enough effect; inconclusive = small, poorly fitted or top-dose-only effect, or another doubt; inactive = no such curve, though single readings can be large; an effect the other way counts as inactive or inconclusive.
Assays:
[1] = AP1 Signaling Pathway (AID 357; active = well fitted curve in either direction with a large enough effect, not every such curve was filed as active; note: % is set by controls: 0 for no effect and ±100 for the full control effect); settings: ME-180 AP-1-bla reporter, EGF-induced, beta-lactamase ratio, 5 h; at 7.69 µM (top of the series) unless noted
Outline: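 ME-180 cells with beta-lactamase reporter under AP-1 response element, stimulated with EC50 EGF; compounds tested in titration series, 5 h at 37 °C. CCF4 substrate added 2.5 h at room temperature; 460/530 nm emission ratio gave %activity and AC50.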

[2] = target: Cytochrome P450 1A2 (Homo sapiens) (UniProt P05177); test: p450-cyp1a2 (AID 410; calls by dose curve; note: potency is the fitted concentration of half-maximal effect;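 for activity change, negative = inhibition: -100% = full effect of reference inhibitor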)
Chain of Cytochrome P450 1A2 (Homo sapiens) (P05177 whole entry, looked up): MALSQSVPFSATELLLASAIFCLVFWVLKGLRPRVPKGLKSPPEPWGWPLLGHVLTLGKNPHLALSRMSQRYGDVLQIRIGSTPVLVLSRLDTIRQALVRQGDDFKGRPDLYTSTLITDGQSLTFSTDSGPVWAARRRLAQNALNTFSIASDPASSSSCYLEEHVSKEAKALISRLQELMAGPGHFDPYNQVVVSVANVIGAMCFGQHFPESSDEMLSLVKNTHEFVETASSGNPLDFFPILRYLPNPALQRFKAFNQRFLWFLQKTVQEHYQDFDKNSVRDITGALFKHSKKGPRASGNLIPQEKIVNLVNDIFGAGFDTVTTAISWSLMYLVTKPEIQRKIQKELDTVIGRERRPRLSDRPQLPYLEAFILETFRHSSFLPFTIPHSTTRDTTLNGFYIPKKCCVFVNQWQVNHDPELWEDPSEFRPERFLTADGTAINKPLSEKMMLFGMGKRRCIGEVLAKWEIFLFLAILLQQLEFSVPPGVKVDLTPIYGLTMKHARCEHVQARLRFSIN
Outline: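 O-Demethylation of luciferin 6' methyl ether by human CYP1A2 is monitored as luciferase luminescence. Substrate sits at Km (100uM); enzyme is 20nM. Values are scaled to 57 uM furafylline as maximal inhibition.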

[3] = Stat Signaling Pathway (AID 446; active = well fitted curve in either direction with a large enough effect, not every such curve was filed as active;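 note: ME-180 cervical cancer cells given 40 pM IL-6 alongside compound; SIE-controlled beta-lactamase reporter measured as 460/530 nm FRET emission ratio; % is set by controls: 0 for no effect and ±100 for the full control effect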); settings: ME-180 (cervical carcinoma) SIE beta-lactamase reporter, IL-6 stimulated, 5 h; at 7.69 µM (top of the series) unless noted
Outline: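 Overnight-plated ME-180 cells bearing a STAT Inducible Element beta-lactamase reporter; 5 h co-exposure to compound and 40 pM IL-6; values normalized to 300 pM IL-6 and 125 nM JAK inhibitor controls.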

[4] = target: Glucocorticoid receptor (Homo sapiens) (UniProt P04150); test: GR-EFC Redistribution (AID 451; calls by dose curve; note: potency is the fitted concentration of half-maximal effect); settings: CHO-K1 GR-EFC translocation, beta-gal luminescence, 2 h
Chain of Glucocorticoid receptor (Homo sapiens) (P04150 whole entry, looked up, the tested form may be a part): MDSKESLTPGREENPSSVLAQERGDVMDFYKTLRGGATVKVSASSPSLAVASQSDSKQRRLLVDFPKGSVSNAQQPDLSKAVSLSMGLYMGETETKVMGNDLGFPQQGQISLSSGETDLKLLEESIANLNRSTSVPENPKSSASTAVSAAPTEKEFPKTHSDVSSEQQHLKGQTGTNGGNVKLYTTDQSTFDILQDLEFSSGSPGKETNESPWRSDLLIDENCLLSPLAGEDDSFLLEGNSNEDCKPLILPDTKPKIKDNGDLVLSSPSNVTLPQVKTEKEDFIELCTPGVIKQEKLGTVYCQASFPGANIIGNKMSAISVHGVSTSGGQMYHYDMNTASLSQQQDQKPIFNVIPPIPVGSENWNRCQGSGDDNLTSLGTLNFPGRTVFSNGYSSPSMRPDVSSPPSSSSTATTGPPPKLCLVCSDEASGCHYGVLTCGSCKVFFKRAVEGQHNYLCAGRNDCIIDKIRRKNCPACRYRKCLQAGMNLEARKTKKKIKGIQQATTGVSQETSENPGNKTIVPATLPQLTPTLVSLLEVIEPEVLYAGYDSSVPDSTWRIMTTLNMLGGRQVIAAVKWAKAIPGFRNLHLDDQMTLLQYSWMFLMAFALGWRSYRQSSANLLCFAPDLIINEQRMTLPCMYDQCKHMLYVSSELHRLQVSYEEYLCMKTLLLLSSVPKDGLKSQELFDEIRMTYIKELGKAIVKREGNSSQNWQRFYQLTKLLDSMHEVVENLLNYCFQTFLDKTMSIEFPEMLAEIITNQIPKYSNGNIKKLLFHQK
Outline: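 Translocation of GR-ED fusion to nuclear EA restores b-gal, read by luminescence after 1 h room-temperature detection. Engineered CHO-K1 biosensor cells, 1,000/well, exposed 2 h at 37 C to titrations up to 46 uM final.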

[5] = target: Mitogen-activated protein kinase 10 (Mus musculus) (UniProt Q61831); test: JNK3 AlphaScreen Assay (AID 530; active = well fitted curve in either direction with a large enough effect, not every such curve was filed as active;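 note: kinase came from lysate of stimulated human HepG2 cells; signal reports phosphorylation of biotinylated GST-cJun 1-79 at Ser73 with 10 µM ATP; % is set by controls: 0 for no effect and ±100 for the full control effect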)
Outline: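 qHTS titrations with 15 min compound pre-incubation before adding ATP (10 uM final). Read-out: AlphaScreen of Ser73-phosphorylated biotin-GST-cJun using HepG2 lysate JNK3 activated by IL-1β and TNFα.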

[6] = target: 3',5'-cyclic-AMP phosphodiesterase 4B (Homo sapiens) (UniProt Q07343); test: qHTS Assay for Inhibitors of PDE-IV (AID 607; active = well fitted activation curve with a large enough effect in the main read-out, with a control signal flat, not every such curve was filed as active; note: % of control where 0% means no effect)
Chain of 3',5'-cyclic-AMP phosphodiesterase 4B (Homo sapiens) (Q07343 whole entry, looked up): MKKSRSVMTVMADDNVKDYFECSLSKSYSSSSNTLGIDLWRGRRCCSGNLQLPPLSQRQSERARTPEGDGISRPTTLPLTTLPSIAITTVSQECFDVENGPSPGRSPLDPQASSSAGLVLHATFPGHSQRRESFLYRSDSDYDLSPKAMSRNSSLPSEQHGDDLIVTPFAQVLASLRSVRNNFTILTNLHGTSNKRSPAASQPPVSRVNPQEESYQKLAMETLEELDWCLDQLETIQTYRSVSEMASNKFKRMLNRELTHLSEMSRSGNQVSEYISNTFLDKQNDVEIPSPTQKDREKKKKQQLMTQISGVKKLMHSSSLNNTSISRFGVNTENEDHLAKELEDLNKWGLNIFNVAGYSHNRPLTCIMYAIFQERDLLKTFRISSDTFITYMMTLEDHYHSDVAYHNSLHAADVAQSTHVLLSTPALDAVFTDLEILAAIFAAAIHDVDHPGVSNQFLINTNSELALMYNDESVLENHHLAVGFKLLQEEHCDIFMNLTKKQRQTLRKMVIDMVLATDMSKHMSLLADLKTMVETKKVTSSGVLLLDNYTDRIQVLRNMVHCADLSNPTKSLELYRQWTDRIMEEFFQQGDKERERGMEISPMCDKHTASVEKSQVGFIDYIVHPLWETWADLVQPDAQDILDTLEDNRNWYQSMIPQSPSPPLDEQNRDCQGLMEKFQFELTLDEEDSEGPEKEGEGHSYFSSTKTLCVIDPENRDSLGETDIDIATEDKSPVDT
Outline: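 Live HEK293 cells with a modified cyclic nucleotide-gated (CNG) channel report intracellular cAMP via membrane-potential dye fluorescence (ex 535/em 590 nm). Endogenous PDE-IV was targeted. Compounds were tested at up to 22.9 uM final; RO 20-1724 100 uM served as control.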

[7] = qHTS Assay for Lipid Storage Modulators (AID 1519; calls by dose curve); settings: Drosophila S3 cells, BODIPY lipid droplet/cell ratio, laser cytometry, cells loaded with oleic acid
Outline: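 Cells seeded at 5,000 per well were treated with compounds over a concentration series and loaded with oleic acid (400 uM, as added). Lipid droplet fluorescence (488 nm excitation, 500-530 nm channel) was read by laser-scanning cytometry and normalized to 20 uM Triacsin C.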

[8] = target: Ubiquitin carboxyl-terminal hydrolase 1 (Homo sapiens) (UniProt O94782); test: Inhibitors of USP1/UAF1: Pilot qHTS (AID 504865);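 note: rhodamine fluorescence freed from ubiquitin-rhodamine substrate followed over time; top concentration of the series differs between compounds; % is set by controls: 0 for no effect and ±100 for the full control effect; nearly all actives have a fitted effect of over 35% in size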
Chain of Ubiquitin carboxyl-terminal hydrolase 1 (Homo sapiens) (O94782 whole entry, looked up): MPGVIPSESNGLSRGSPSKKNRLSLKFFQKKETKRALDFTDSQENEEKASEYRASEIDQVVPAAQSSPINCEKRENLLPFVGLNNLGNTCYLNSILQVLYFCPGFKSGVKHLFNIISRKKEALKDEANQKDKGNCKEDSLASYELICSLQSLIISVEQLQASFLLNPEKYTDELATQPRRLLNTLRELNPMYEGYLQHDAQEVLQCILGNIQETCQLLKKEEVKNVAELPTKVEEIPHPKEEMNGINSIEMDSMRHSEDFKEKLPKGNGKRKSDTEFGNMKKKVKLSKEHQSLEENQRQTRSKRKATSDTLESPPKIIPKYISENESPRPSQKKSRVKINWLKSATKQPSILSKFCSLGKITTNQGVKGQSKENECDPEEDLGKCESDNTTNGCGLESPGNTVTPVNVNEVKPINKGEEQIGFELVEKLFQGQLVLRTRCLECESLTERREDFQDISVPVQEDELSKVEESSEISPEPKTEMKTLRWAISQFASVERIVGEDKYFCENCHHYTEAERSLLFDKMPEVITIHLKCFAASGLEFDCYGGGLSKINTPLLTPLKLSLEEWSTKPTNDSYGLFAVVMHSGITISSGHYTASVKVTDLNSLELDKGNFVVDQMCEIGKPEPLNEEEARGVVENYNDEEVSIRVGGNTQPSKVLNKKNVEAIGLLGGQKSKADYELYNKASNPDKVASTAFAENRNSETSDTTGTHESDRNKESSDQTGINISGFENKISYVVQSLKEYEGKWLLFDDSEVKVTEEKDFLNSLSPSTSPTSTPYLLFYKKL
Outline: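 Deubiquitinase activity followed as kinetic rhodamine fluorescence release from 150 nM Ub-Rho. 1 nM USP1/UAF1 with compound, after 15 min room-temperature preincubation, in HEPES pH 7.8 buffer containing TCEP, EDTA, BSA and Tween-20.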

[9] = NFAT Signaling Pathway (AID 444; active = well fitted curve in either direction with a large enough effect, not every such curve was filed as active;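 note: carbachol stimulus at about its EC50 of 1 µM final; % is set by controls: 0 for no effect and ±100 for the full control effect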); settings: Jurkat NFAT-bla M1, carbachol, beta-lactamase ratio, 5 h; at 7.69 µM (top of the series) unless noted
Outline: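 Read-out: CCF4 FRET ratio (460 nm/530 nm) after 1 h RT dye loading, used for %activity and AC50 from titration series. Cells: Jurkat NFAT-β-lactamase/M1 line, treated with compound plus 1 uM carbachol for 5 h, 37 °C.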

[10] = target: Glucocorticoid receptor (Homo sapiens) (UniProt P04150); test: GR-GFP Redistribution (AID 450;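 active = compounds whose dose series gives a full or clear partial fitted curve of increased nuclear translocation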; note: potency is the fitted concentration of half-maximal effect); settings: U2OS GR-GFP nuclear translocation, laser cytometry, 2 h
[11] = target: ATP-dependent 6-phosphofructokinase (Trypanosoma brucei brucei) (UniProt O15648); test: qHTS Assay to Find Inhibitors of T. brucei phosphofructokinase: hit validation (AID 492961)
Chain of ATP-dependent 6-phosphofructokinase (Trypanosoma brucei brucei) (O15648 whole entry, looked up): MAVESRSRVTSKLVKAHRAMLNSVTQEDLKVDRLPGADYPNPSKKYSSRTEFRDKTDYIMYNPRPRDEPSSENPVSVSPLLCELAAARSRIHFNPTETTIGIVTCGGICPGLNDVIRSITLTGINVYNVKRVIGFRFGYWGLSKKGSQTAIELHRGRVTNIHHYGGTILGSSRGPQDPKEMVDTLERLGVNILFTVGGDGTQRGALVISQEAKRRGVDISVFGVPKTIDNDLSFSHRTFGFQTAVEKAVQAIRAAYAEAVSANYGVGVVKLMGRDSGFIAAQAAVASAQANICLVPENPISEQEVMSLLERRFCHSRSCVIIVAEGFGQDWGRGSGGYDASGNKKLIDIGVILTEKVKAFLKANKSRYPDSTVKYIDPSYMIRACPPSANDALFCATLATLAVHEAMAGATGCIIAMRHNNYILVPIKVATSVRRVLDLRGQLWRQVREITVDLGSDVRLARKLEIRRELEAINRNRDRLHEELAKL
Outline: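 In this biochemical qHTS validation, titrated compounds were tested against 1.25 nM PFK with 0.1 mM ATP and 0.5 mM F6P. Percent activity came from controls lacking or containing enzyme.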

[12] = target: Luciferin 4-monooxygenase (Photinus pyralis) (UniProt P08659); test: Biochemical firefly luciferase enzyme assay for NPC (AID 624030);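 note: purified P. pyralis luciferase at 10 nM with luciferin and ATP substrate; 0% = DMSO and -100% = full luciferase inhibition by PTC124 control; nearly all actives have a fitted effect of over 70% in size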
Chain of Luciferin 4-monooxygenase (Photinus pyralis) (P08659 whole entry, looked up): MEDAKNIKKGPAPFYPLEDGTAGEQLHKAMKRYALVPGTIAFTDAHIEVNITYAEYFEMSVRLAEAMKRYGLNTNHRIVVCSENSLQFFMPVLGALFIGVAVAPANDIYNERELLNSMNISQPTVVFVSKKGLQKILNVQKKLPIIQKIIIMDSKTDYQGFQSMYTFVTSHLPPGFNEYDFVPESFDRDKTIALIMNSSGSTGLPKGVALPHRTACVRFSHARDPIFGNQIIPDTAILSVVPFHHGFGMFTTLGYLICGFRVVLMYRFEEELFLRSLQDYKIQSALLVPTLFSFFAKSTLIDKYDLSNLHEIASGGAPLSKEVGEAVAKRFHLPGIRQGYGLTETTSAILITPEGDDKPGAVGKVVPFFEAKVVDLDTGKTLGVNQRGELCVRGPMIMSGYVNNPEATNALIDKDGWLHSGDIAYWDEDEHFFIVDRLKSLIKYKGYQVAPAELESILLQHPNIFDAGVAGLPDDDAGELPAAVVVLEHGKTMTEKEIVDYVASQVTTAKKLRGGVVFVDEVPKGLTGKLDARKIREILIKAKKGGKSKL
Outline: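 Direct inhibition of firefly luciferase enzyme (10 nM final, 50 mM Tris Acetate) assessed by luminescence within 5 minutes. Percent activity scaled between DMSO and PTC124 positive control, with concentration-effect curves classified by fit quality and response.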

[13] = qHTS profiling for inhibitors of Plasmodium falciparum proliferation (AID 504749);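 note: 0% = DMSO vehicle and full inhibition = artemisinin control; nearly all actives have a fitted effect of over 60% in size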; settings: P. falciparum in erythrocytes, SYBR Green DNA, 72 h, at 12.8 µM (top of the series)
Outline: (§1)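 SYBR Green fluorescence of parasite DNA, read after lysis and overnight dark incubation, measured growth over 72 h in erythrocyte culture at 0.3% parasitemia and 2.5% hematocrit. Data normalised to DMSO and 0.29 uM artemisinin, with plate-drift correction.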

AS120 = test: as above; settings: P. falciparum in erythrocytes, SYBR Green DNA, 72 h; series mostly up to 28.7 µM
Outline: as §1

CP238 = test: as above; settings: P. falciparum in erythrocytes, SYBR Green DNA, 72 h; series mostly up to 12.8 µM
Outline: as §1

CP265 = test: as above; settings: P. falciparum in erythrocytes, SYBR Green DNA, 72 h; series mostly up to 12.8 µM
Outline: as §1

FAB9 = test: as above; settings: P. falciparum in erythrocytes, SYBR Green DNA, 72 h; series mostly up to 12.8 µM
Outline: as §1

[14] = measured here: cell count channel max response
[15] = measured here: lipid channel max response

Cc1cnc(CNc2nc(-c3ccc(N(C)C)cc3)nc3ccccc23)cn1
active: Potency [2] 3.16 µM
13.6%: max response [7, 14]
26%: max response [7, 15]
inactive: activity change, negative = inhibition [1] -17% | activity, negative = inhibition [3] 7.71% | Potency [4] > 46 µM | Potency [5] | Potency [6] | activity change, negative = inhibition ([7]; at 57.5 µM (top of the series)) 11.9%

CC(CCC(=O)O)C1CCC2C3C(O)C[C@@H]4CC(O)CC[C@@]4(C)C3CC[C@@]12C (stereo partly drawn)
15% and 25.1%: max response [7, 15]
inactive: activity change, negative = inhibition ([7]; at 57.5 µM (top of the series)) 1.17% and 5.02% | Potency [8]
13% and 15.4%: max response [7, 14]

CN[C@@H]1[C@H](O[C@@H]2O[C@H](CO)[C@@H](N)[C@H](O)[C@@H]2O)O[C@H]2C[C@@H](N)[C@@H](O[C@H]3[C@@H](O)[C@H](O)[C@H](N)C[C@@H]3N)O[C@H]2[C@H]1O
-11.9%: max response [7, 15]
-10.4%: max response [7, 14]
inactive: activity change, negative = inhibition [1] 3.97% [at 17.2 µM] | Potency [2] | activity change, negative = inhibition [9] -18% [at 17.2 µM] | activity, negative = inhibition [3] -2.35% [at 17.2 µM] | Potency [10] > 20.6 µM | Potency [4] > 20.6 µM | Potency [5] | Potency [6] | activity change, negative = inhibition ([7]; at 25.7 µM (top of the series)) -1.23% | outcome [11] | Potency [8] | outcome [12] | activity, negative = inhibition ([13]; parasite line A) -1.02% | activity, negative = inhibition ([13]; parasite line B) -5.91% | Potency (AS120) | Potency (CP238) | Potency (CP265) | Potency (FAB9)

O=C(O)/C=C\c1ccc(Cn2ccnc2)cc1
active: Potency [2] 12.6 µM
-3.7%: max response [7, 15]
-6.14%: max response [7, 14]
inactive: activity change, negative = inhibition [1] -4.02% [at 17.2 µM] | activity change, negative = inhibition [9] -0.213% [at 17.2 µM] | activity, negative = inhibition [3] 6.45% [at 17.2 µM] | Potency [10] > 20.6 µM | Potency [4] > 20.6 µM | Potency [5] | Potency [6] | activity change, negative = inhibition ([7]; at 25.7 µM (top of the series)) 0.716% | outcome [11] | Potency [8] | outcome [12] | activity, negative = inhibition ([13]; parasite line A) 2.69% | activity, negative = inhibition ([13]; parasite line B) -5.94% | Potency (AS120) | Potency (CP238) | Potency (CP265) | Potency (FAB9)

Source: PubChem BioAssay (NCATS)
